# Several values for one entry are separate records, joined by “and”; a condition that tells them apart may be missing. Equal entries are not always repeated. Compounds without any hit were thinned out: in the full panel of roughly 79,000, 15% have a hit. A number with no mark means an inactive call. Activity calls are given as the source filed them. No stated cut-off is given here; in the data, active means growth inhibition above about 70%; inactive means the rest.
# Tests used:
# [1] = NCI Yeast Anticancer Drug Screen. Data for the rad50 strain (AID 155);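 further: 0% = growth of vehicle-only cultures of the same strain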; conditions: S. cerevisiae rad50 strain growth inhibition; at 50.0 µM; active compounds read high
# Procedure, shortened: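 Yeast carrying a defined DNA repair defect were exposed to test compounds, and growth was compared with vehicle-treated controls to give percent inhibition.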
# [2] = NCI Yeast Anticancer Drug Screen. Data for the mec2-1 strain (AID 157); conditions: S. cerevisiae mec2-1 strain, at 50.0 µM, active compounds read high
# Procedure, shortened: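 mec2-1 yeast strain, carrying an alteration in DNA damage repair or cell cycle control, was exposed to compounds; growth inhibition was measured relative to vehicle-treated controls.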
# [3] = NCI Yeast Anticancer Drug Screen. Data for the sgs1 mgt1 strain (AID 161);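 further: 0% = growth of cultures given vehicle only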; conditions: S. cerevisiae sgs1 mgt1 strain, at 50.0 µM, active compounds read high
# Procedure, shortened: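 This yeast growth screen uses a strain with defined DNA-repair lesions; compound-treated growth is compared with vehicle-treated growth.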
# [4] = NCI Yeast Anticancer Drug Screen. Data for the cln2 rad14 strain (AID 165);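 further: 0% = growth equal to vehicle treated cultures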; conditions: S. cerevisiae cln2 rad14 strain, at 50.0 µM, active compounds read high
# Procedure, shortened: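 Yeast carrying cln2 and rad14 alterations (cell cycle control and DNA damage repair) were exposed to compounds. Growth inhibition was measured against vehicle-treated controls.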
# [5] = NCI Yeast Anticancer Drug Screen. Data for the bub3 strain (AID 167); conditions: S. cerevisiae bub3 mutant strain, at 50.0 µM, active compounds read high
# Procedure, shortened: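 Compounds were applied to a genetically altered yeast strain carrying a cell-cycle control defect. Growth inhibition was scored against vehicle-treated controls.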
# [6] = NCI Yeast Anticancer Drug Screen. Data for the mlh1 rad18 strain (AID 175); conditions: S. cerevisiae mlh1 rad18 strain growth inhibition; at 50.0 µM; active compounds read high
# Procedure, shortened: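 Growth inhibition of the yeast strain was measured after compound exposure and expressed relative to vehicle-treated controls. The strain carries defined defects in DNA damage repair.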
SMILES,growth inhibition [1],growth inhibition [2],growth inhibition [3],growth inhibition [4],growth inhibition [5],growth inhibition [6]
C[C@@H]1C[C@@]2(O[C@@H]2C)C(=O)O[C@@H]2CCN3CC=C(COC(=O)[C@]1(C)O)[C@H]23,-4.5%,-16.2%,-7.95%,13.3%,-4.9%,-75%
CC(C)c1cccc(OC(=O)N(C)C=O)c1,-8.1%,12.7%,-12.8%,-46.4%,-21.4%,-1.5%
c1ccc2c(c1)CC1OCN3CN(COC4Cc5ccccc5CC43)C1C2 (stereo not drawn),0.75%,-4.7%,1.2%,-5.9%,-1.45%,-7.15%
Cn1c(=O)n(C)c(=O)n(C)c1=O,3.8%,6.65%,-5.2%,-1.55%,14.6%,-12.6%
O=C(OCCOc1ccccc1)C(Cl)(Cl)Cl,-6.05%,-7.1%,10.6%,-8.8%,12.3%,3.25%
Cn1c(O)c(C(=O)NC2CCCCC2)c(=O)n(C)c1=S,-6.1%,12.2%,18.9%,27.6%,8.5%,13.1%
O=[N+]([O-])c1cccc2cccc([N+](=O)[O-])c12,-7.45%,-28.1%,-10.3%,-86.7%,-35%,11.3%
COc1ccccc1N=Nc1cccc[c]1[Hg][Cl],98.2% (active),99% (active),98.7% (active),98.7% (active),98% (active),98.3% (active)
[Cl][Pt+2][Cl].c1ccc(CC2CC[N-]CC2)cc1.c1ccc(CC2CC[N-]CC2)cc1,-11.6%,1.1%,1.3%,2.35%,9.3%,-3.6%
Cc1ccc(S(=O)(=O)NNP(Br)(c2ccccc2)(c2ccccc2)c2ccccc2)cc1,26.3%,-1.1%,5.7%,-0.75%,5.35%,12.4%
S=C=Nc1ccccn1,9.9%,3.35%,22.1%,7.8%,30.6%,21.9%
O=C1NC(=O)C(Br)C(=O)N1 (tested in a mixture with another compound),-8.5%,8.95%,0.5%,-19.6%,-1.95%,-0.3%
O=[N+]([O-])c1ccc(OCc2ccc(Cl)c(S(=O)(=O)F)c2)c(Cl)c1,-18.1%,-8.3%,29.8%,-24.4%,20.7%,24.1%
CCO[C@@H]1c2cc3c(cc2[C@@H](c2cc(OC)c(O)c(OC)c2)[C@H]2C(=O)OC[C@@H]21)OCO3,88.1% (active),92.2% (active),89% (active),85.2% (active),88.5% (active),87.5% (active)
Cc1cccc(NC(=O)C(=O)C2C(=O)NC(=O)NC2=O)c1C,0.7%,13.8%,-14%,7.25%,20.2%,12.2%
C=CCC1(OC(C)=O)CCC2C3CCC4CC=CCC4(C)C3CCC21C (stereo not drawn),-9.9%,4.5%,-8.85%,-51.4%,1%,-9.4%
COC(=O)C(Cl)CCl (stereo not drawn),2.45% and 39.4%,15.3% and 6.15%,-9.05% and 16%,-23.2% and -34.7%,-2.3% and 15.8%,-20.8% and 25.7%
O=c1oc2cc(O)ccc2c(O)c1C(c1ccccn1)c1c(O)c2ccc(O)cc2oc1=O,12.6%,9.15%,-13.7%,-1.85%,-17.4%,-52%
OC[P+](CO)(CO)CO,-2.8%,1.05%,-8.15%,-24.9%,14.7%,-5.9%

SMILES,growth inhibition [1],growth inhibition [2],growth inhibition [3],growth inhibition [4],growth inhibition [5],growth inhibition [6]
C/C=C(\CC)C1(C)C(=O)NC(=O)NC1=O,7.4%,7.8%,-5.7%,6.35%,1.4%,-4.1%
CC(C)(C)c1ccc(O)cc1,-21.1%,-29.8%,-18.8%,-9.5%,-1.45%,8.85%
CC(=O)SCCC(NC(=S)Nc1ccccc1)P(=O)(Oc1ccccc1)Oc1ccccc1 (stereo not drawn),-17.9%,10.3%,8.35%,-11.9%,-7.1%,-10.3%
COc1cc(OC)cc(C(=O)Cc2c(C(=O)c3ccccc3)c3ccccc3n2C(=O)c2ccccc2)c1,-5.5%,-6%,0.1%,-50.3%,-2.15%,3.2%
COc1cccc(C2CC23C(=O)NC(=O)NC3=O)c1 (stereo not drawn),-18%,-14.2%,-2.1%,6.6%,-19.2%,-21.2%
O=C1SCCC1NP(=O)(Oc1ccccc1)Oc1ccccc1 (stereo not drawn),5.35%,23.1%,-1.35%,-10.9%,9.25%,21.9%
CCC(=O)N(c1ccccc1)C(C)CN1CCC(O)(c2ccccc2)CC1 (stereo not drawn),4.2%,-12.4%,5.9%,-37%,-10.4%,-8.15%
CN(C)c1ccc(N=[N+]=[N-])cc1,3.05%,11%,10.3%,-74.8%,-6.45%,8.15%
COc1cc([C@@H]2c3cc4c(c(O)c3C[C@H]3COC(=O)[C@@H]32)OCO4)cc(OC)c1O,17.8%,-13.9%,14.2%,9.4%,7.2%,-14.7%
CN(Cc1ccccc1)CC(O)c1ccccc1Cl (stereo not drawn),-0.75%,-2.7%,21.4%,-28.2%,13.3%,25.1%
C/C=C/CC1(C(C)C)C(=O)NC(=O)NC1=O,8.6% and 18.7%,11.2% and 8%,-4.2% and 10.8%,3.8% and 10.6%,-1.25% and 1.2%,-1.65% and 8.4%
ClCCOCOCCCl,-0.5%,-7.1%,-20.1%,-38%,-6.15%,-7.25%
COc1cccc(OC)c1CCN,-27.9%,-5.3%,-11.4%,-1.1%,-24.8%,-36%
CCCCN1CCC2(CC1)C(=O)NC(=S)NC2=O,-12.4%,-2.5%,-3.65%,4.65%,6.25%,-22.3%
COc1ccc([N+](=O)[O-])cc1CNCCCl,-2.75%,24.6%,36.5%,-14.8%,20.1%,19.4%
O=C(CC(=O)C(F)(F)F)c1cccs1.[Fe],22.1% and 27.1%,34.8% and 30.1%,33.2% and 28.4%,11.2% and 10.8%,20.9% and 21.2%,48.2% and 42.5%
CN(C)C(=O)CCl,1.85%,6.15%,20.6%,9.9%,-5.55%,7.25%
C/C=C1/C[N+]2([O-])CC[C@@]34c5ccc(OC)cc5N(C)[C@H]3C2CC1C4C(=O)OC (stereo partly drawn),7.65%,-8.05%,-3.1%,-6%,-10.8%,2.25%
CCOP(=O)(OCC)C(C)(CC)/N=C(\N)NC#N (stereo not drawn),-4.8%,-36.9%,-8.85%,12%,15%,-18.1%

# Reference: PubChem BioAssay (NCI)
